Among all 190,000 compounds or so, about 1,300 (0.68%) were called active. This excerpt belongs to a sample that is enriched for actives. A number with no mark means an inactive call. No stated cut-off is given here; in the data, active means inhibition above about 50%; inactive means the rest.

Chain of Mannose-6-phosphate isomerase (Homo sapiens) (P34949 whole entry, looked up): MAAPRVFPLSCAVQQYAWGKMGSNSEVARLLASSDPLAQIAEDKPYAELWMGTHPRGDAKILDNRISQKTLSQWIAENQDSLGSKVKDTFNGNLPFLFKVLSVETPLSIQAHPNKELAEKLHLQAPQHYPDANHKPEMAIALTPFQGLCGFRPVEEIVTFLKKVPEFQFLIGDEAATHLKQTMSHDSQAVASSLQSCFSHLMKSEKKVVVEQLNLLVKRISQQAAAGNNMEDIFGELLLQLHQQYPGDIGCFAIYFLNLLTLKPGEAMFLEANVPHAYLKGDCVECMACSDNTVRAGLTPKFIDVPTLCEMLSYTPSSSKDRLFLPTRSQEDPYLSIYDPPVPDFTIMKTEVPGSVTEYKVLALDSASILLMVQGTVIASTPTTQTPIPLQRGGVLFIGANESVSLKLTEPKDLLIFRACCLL

This experiment has as its target Mannose-6-phosphate isomerase (Homo sapiens) (UniProt P34949). The experiment in a line: human PMI inhibitors, high substrate, primary screen, biochemical, fluorescence intensity, high mannose 6-phosphate (AID 1220). The settings on record: recombinant PMI enzyme, coupled fluorescence intensity; at 20 µM; hits give high values.
What is called inhibition is the drop in the measured response relative to a control, in per cent. Take `Cc1ccc(-n2nnnc2SCC(=O)NNC(=O)c2ccc([N+](=O)[O-])cc2)cc1`: the inhibition is 8.5%.
Regarding `CC1(C)CC(=O)C(C2c3ccccc3S(=O)(=O)c3ccccc32)C(=O)C1`, the inhibition is -5.8%.
Regarding `Cc1ccc(S(=O)(=O)N2CCOCC2)cc1NC(=O)CN1CCN(c2ccc(O)cc2)CC1`, the inhibition was 53.9% (active).
Consider `CCOc1cc(N2CCOCC2)c(OCC)cc1NC(=O)c1ccc(OC(C)C)cc1`, for which the inhibition was 19.1%.
Turning to `Cc1cc2cc(C=C(C#N)C#N)c(Cl)nc2cc1C`, the inhibition is 54.1% (active).
For `Cc1nc(SCC(=O)c2ccc(F)cc2)n[nH]1`, the inhibition was 12.9%.
On to `CC(C)N1C(=O)S/C(=C/c2ccc(Sc3nc4ccccc4[nH]3)o2)C1=O`, for which the inhibition was 13.6%.
Turning to `CC(=O)Nc1ccc(S(=O)(=O)Nc2nc3ccccc3nc2N2CCCCCC2)cc1`, the inhibition was 2.2%.
With `Oc1c(Br)cc(Br)cc1C=Nc1ccc2c(c1)OCCO2`, the inhibition was 59.7% (active).
Consider `O=[N+]([O-])c1cc([N+](=O)[O-])c2c(=Nc3ccccc3)n(-c3ccccc3)n(O)c2c1`, for which the inhibition was 52.9% (active).
As for `Cc1ccc(-n2nc3ccc(NC(=O)C(C)C)cc3n2)cc1`, the figure is 13.3%; as for `CCN1/C(=N\N)c2cccc3cccc1c23`, -13%.
Turning to `Cc1ccc(N=Cc2cc(Cl)cc(Cl)c2O)nc1`, the inhibition is 58.6% (active).
`O=C(C1CCN(c2nc3nonc3nc2N2CCCCC2)CC1)N1CCOCC1`: the inhibition is 14.3%.
Turning to `CN(CC(=O)Nc1ccc(N2CCOCC2)cc1)C(=O)C1CCCC1`, the inhibition was 9.6%.
As for `Cc1ccnc(N2C3CCC2CC(O)(c2ccccc2)C3)n1` (configuration not stated), the inhibition is -10.5%.
Consider `COc1ccc(CCn2c(=O)[nH]c3cc(C(=O)NCCc4ccccc4)ccc3c2=O)cc1OC`, for which the inhibition is -2.6%.
With `COc1cc(O)c(NC(C)=O)c2nonc12` the figure was 62.4% (active); with `O=S(=O)(/N=C(/c1ccccc1)N1CCCCC1)c1ccccc1`, 7.7%; with `Oc1ccc(C=Nc2cccc3ncccc23)c(O)c1`, 38.7%.
As for `NC(=O)C1CCN(C(=O)CSc2nc3ccccc3[nH]2)CC1`, the figure is 2.1%.
As to `O=C(O)C1CN(c2nc(Cl)ccc2[N+](=O)[O-])C1`, the inhibition was 47.3%.
As for `C[C@H]1CC[C@@]2(O[C@H](CCO)C[C@@H](O)[C@@H]2O)O1`, the figure is 12.7%; as for `O=S(=O)(c1ccccc1)c1nc(NCc2cccnc2)sc1Cl`, -5.8%.
On to `Cc1ccc(Cl)cc1NC1=C/C(=N\S(=O)(=O)c2cccs2)c2ccccc2C1=O`, for which the inhibition was 16.4%.
With `CC1CC(C)CN(CCCNC(=O)c2csc3c2CCCC3)C1` (configuration not stated), the inhibition is 8.3%.
With `Oc1ccc(Cl)cc1C=Nc1ccc(Br)cc1`, the inhibition is 8.3%.
In the case of `Cc1cccc(OCCOCCN2CCNCC2)c1C`, the inhibition is -5%.
Take `CCOC(=O)C1CCCN(C(=O)c2ccc(C)cc2O)C1` (configuration not stated): the inhibition is 1.2%.
`N#CC1=C(N)N(c2ccccc2C#N)C2=C(C(=O)CCC2)C1c1ccsc1` (configuration not stated): the inhibition is 19.7%.
Regarding `CN(C)S(=O)(=O)c1ccc(NC(=O)N2CCOCC2)cc1`, the inhibition is -1.8%.
With `O=C(NCc1ccccc1)Nc1cccn(Cc2ccccc2Cl)c1=O`, the inhibition is 38.2%.
On to `Oc1ccc2ccccc2c1C=Nc1ccccc1-c1nc2ccccc2[nH]1`, for which the inhibition was 22.9%.
Take `CC(=O)c1cccc(NC(=O)C(=O)Nc2cccc3ccccc23)c1`: the inhibition was -6.5%.
As for `O=C1c2ccccc2C(=O)c2c1ccc1c(=O)n(-c3ccccc3)[nH]c21`, the inhibition was 30.4%.
As to `N#CCCn1c(C2CCCCC2)nc2ccccc21`, the inhibition was -2.5%.
`O=C(Nc1cccc2nsnc12)c1ccc(-c2cccc(Cl)c2)o1`: the inhibition was 50.2% (active).
Consider `Nn1c(COc2ccc(Cl)cc2)n[nH]c1=S`, for which the inhibition was 10.2%.
As for `COc1cc(CNc2ccc(N3CCN(C(C)=O)CC3)cc2)ccc1OCc1ccc(F)cc1`, the figure is 27%.
As to `COc1ccccc1NC(=S)N1CCN(C(=O)c2ccco2)CC1`, the inhibition is -3%.
Regarding `O=C(CSCc1nc2ccccc2[nH]1)Nc1ccc(Oc2ccccc2)cc1`, the inhibition is 10.1%.
As for `CC(=O)NC1(C(F)(F)F)NC(=O)N(c2ccc(F)cc2)C1=O` (configuration not stated), the inhibition is -10.2%.
As for `CCOc1ccc(Br)cc1S(=O)(=O)Nc1ccccc1N1CCOCC1`, the inhibition was -0.7%.
For the compound `C#CCNC(=O)C1=C[C@@H](c2cn(C(C)=O)c3ccccc23)C[C@@H](OCCCCO)O1`, the inhibition was 22.9%.
In the case of `CNC(=O)CN1C(=O)c2cccc3cccc1c23`, the inhibition was -3.7%.
With `COc1ccccc1/C=N/NC(=O)c1ccccc1Cl`, the inhibition is 2.7%.
Take `COc1ccc(C(=O)/C=C/c2ccc(OC)c(O)c2)c(F)c1`: the inhibition is 62.5% (active).
Take `O=C(O)C1=C[C@@H](c2ccc3c(c2)OCO3)C[C@@H](OCCCCO)O1`: the inhibition is 4%.
Regarding `CC(=O)N(C)c1ccc(NC(=S)Nc2cccc3ccccc23)cc1`, the inhibition was 55.1% (active).
Regarding `COc1ccc(C2CC(=O)N3CN(c4ccccc4F)CSC3=C2C#N)cc1OC` (configuration not stated), the inhibition is -0.4%.
As for `CCOC(=O)Nc1ccc(Oc2ccccc2)cc1`, the figure is 4.8%; as for `COc1nc(OC)nc(N2CCC(C(=O)NC3CCCCCC3)CC2)n1`, 1.4%; as for `COc1cc(NC(=O)CSc2nc(C)c(C)c(C)n2)c(C)cc1[N+](=O)[O-]`, -6.6%.
On to `C/C(CC(=O)Nc1ccc(Cl)c(C(F)(F)F)c1)=N\NC(=O)c1cc2ccccc2cc1O`, for which the inhibition was -5.7%.
As to `O=C(O)c1ccc(N2Cc3ccccc3C2)cc1O`, the inhibition was -70.5%.
Take `Cc1cc(C)c(S(=O)(=O)n2cnc3ccccc32)c(C)c1`: the inhibition is -6%.
As to `CSc1nc2c(cc1C#N)CCCCC2`, the inhibition is -0.4%.
In the case of `Cc1c(NC(=S)NC(NC(=O)C(C)C)C(Cl)(Cl)Cl)c(=O)n(-c2ccccc2)n1C` (configuration not stated), the inhibition is 1.4%.
As to `O=C(COC(=O)c1ccncc1)Nc1cccc(Cl)c1`, the inhibition was 23.4%.
For the compound `Oc1ccc2ccccc2c1C=Nc1cc(C(F)(F)F)ccc1N1CCCC1`, the inhibition was 52.1% (active).
With `CCOc1ccc2noc3c2c1C(=O)c1ccccc1-3`, the inhibition was 19%.
Take `C=CCn1c(C)cc(C)c(C#N)c1=O`: the inhibition was -6.4%.
As for `CC(C)OCCCNc1ncc2c(n1)CC(c1ccc(N(C)C)cc1)CC2=O` (configuration not stated), the figure is 22.7%.
As for `N/C(=N\OS(=O)(=O)c1ccccc1)c1ccncc1`, the figure is -14.4%; as for `COC(=O)c1c(-c2ccccc2)csc1NC(=O)C1CC=CCC1C(=O)O` (configuration not stated), -0.2%.
Turning to `O=S(=O)(Nc1nc2ccccc2nc1Cl)c1ccc2ccccc2c1`, the inhibition is 60.1% (active).
With `CC(=O)c1ccc(Oc2nc(-c3cccnc3)nc3ccccc23)cc1` the figure was -4.3%; with `O=C(Nc1ccc(F)cc1F)Nc1ccc(F)cc1F`, -3.6%.
For `CCOC(=O)/C(C(=O)Nc1ccc(Br)cc1)=C1/NC(C)(C)Cc2ccccc21`, the inhibition is 3.4%.
With `COc1ccccc1/C=C/C1=NC(=C\N(C)C)/C(=O)O1` the figure was 56.8% (active); with `CCCc1nc(N)c(C#N)c(-c2cccnc2)c1CC`, 9.6%.
With `COc1nc(Nc2cccc([N+](=O)[O-])c2)nc(OC)n1` the figure was 11.7%; with `O=C(O)CCSc1nnc(COc2ccc([N+](=O)[O-])cc2)n1-c1ccccc1`, 7.5%; with `Cc1cccc[n+]1C1C(c2ccccc2)C(C#N)=C(C(=C=[N-])C#N)NC1(O)C1CC1` (configuration not stated), 50.8% (active).
On to `O=C1c2ccccc2C(=O)N1Cc1nc(-c2ccccc2)no1`, for which the inhibition is -1.3%.
As to `CCN(CC)c1ccc(/C=N/N=C(c2ccccc2)c2ccccc2)c(O)c1`, the inhibition was 4.8%.
As for `Cc1cccc(OC(=O)CCN2C(=O)C3C4C=CC(C5CC45)C3C2=O)c1C` (configuration not stated), the figure is -6.4%.
In the case of `CCOC(=O)C1CCN(C(=O)c2ccc3c(c2)OCO3)CC1`, the inhibition was 11.2%.
Take `Fc1ccc(COc2cccc(CNCc3ccncc3)c2)cc1`: the inhibition was -15.5%.
`O=[N+]([O-])c1ccc(SCc2ccco2)cc1N1CCOCC1`: the inhibition was 1.4%.
For the compound `C=CCn1c(SCC(=O)NC(=O)NC)nnc1C1CCCCC1`, the inhibition is -11.2%.
Regarding `CC(O)CNCc1ccc(-c2ccccc2)cc1` (configuration not stated), the inhibition is 0.1%.
As for `CC1C2CC(C(S(=O)(=O)N3CCOCC3)C2=O)C1(C)C` (configuration not stated), the figure is 8.3%.
For the compound `Clc1ncc(CSc2ccccc2)s1`, the inhibition was -2.5%.
For the compound `O=C(COc1cccc2cccnc12)NCC(F)(F)F`, the inhibition was 56.1% (active).
As for `COc1ccc(Cn2nnc3c(=O)[nH]c(C4CCCN(C(=O)c5ccccc5)C4)nc32)cc1` (configuration not stated), the figure is -5.4%; as for `COc1ccc(N2CCN(CC(=O)NC(=O)NC(C)(C)C)CC2)cc1`, 12.2%.
As to `O=C(c1cc2ccccc2o1)N1CCCC1`, the inhibition was -0.3%.
Turning to `O=C(NC1CCCCC1)Oc1cccc2ccccc12`, the inhibition was 61.4% (active).
As for `COC(=O)c1ccccc1OCCOCCOc1cccc2ccc(C)nc12`, the inhibition is 45%.
On to `CCOc1cc(NC(=S)NCCCOC)c(OCC)cc1NC(=O)c1ccco1`, for which the inhibition is 50.7% (active).
With `O=C(CCNC(=O)Cn1ccc2ccccc2c1=O)NCCCN1CCN(c2ccccc2F)CC1`, the inhibition is 54.6% (active).
As to `COc1ccc(NC(=O)CN2CCN(CC(=O)Nc3ccc4c(c3)OCO4)CC2)cc1`, the inhibition was 0.8%.
`N#Cc1c(NC(=O)c2ccccc2Cl)n(Cc2ccccc2)c2nc3ccccc3nc12`: the inhibition was 32.7%.
In the case of `Cc1ccc(C)c(S(=O)(=O)N2CCN(Cc3ccc(O)c4ncccc34)CC2)c1`, the inhibition is 19.7%.
As to `N#CC1=C(N)OC2=C(CN(Cc3ccccc3)C/C2=C\c2cccnc2)C1c1cccnc1` (configuration not stated), the inhibition is 11.3%.
With `O=C(NC1CC1)c1cc(Cl)ccc1[N+](=O)[O-]`, the inhibition was 12.7%.
